Test [1] concerns Wnt5a (protein binding on small-molecule microarray). Description: small molecules binding Wnt5a protein – biophysical, small-molecule microarray, 635/667 nm fluorescence, primary screen (AID 1142).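 Note: fluorescence read at 667 nm with signal to noise per printed feature.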 Particulars: 635 nm fluorescence, higher = more signal.
The nature of test [2]: ATP-based viability of Huh7 replicon cells – cell-based, CellTiter-Glo luminescence, basal, 48 h, cytotoxicity control for HCV replication inhibitor project, primary screen (AID 1143).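 Note: Huh7 hepatoma cells carrying a hepatitis C replication reporter with no stimulus; test concentration not given here.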 To be noted: higher = more signal, called active from +8 up or from −8 down. (In general: Replicon systems follow genome replication, usually without infectious particles.)
A short description of test [3]: Pseudomonas biofilm growth suppression – PAO1 strain, BacTiter-Glo luminescence, LB-PBS, primary screen (AID 1144). To be noted: P. aeruginosa PAO1 biofilm, 12 h, higher = more signal.
The nature of test [4]: basal CRE-LacZ reporter activity in PC12 – cell-based, unstimulated, primary screen (AID 1145). To be noted: no forskolin, luminescence, 4.5 h, higher = more signal, called active from +8 up or from −8 down.
Test [5] in a line: forskolin-driven CRE-LacZ activity in PC12 – cell-based, CRE-LacZ reporter, forskolin-stimulated, primary screen (AID 1146).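 Note: PC12 cells with 6xCRE LacZ reporter stimulated by forskolin 10 µM; beta-galactosidase reporter signal reflecting CREB driven transcription.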 Particulars: luminescence, 4.5 h, higher = more signal, called active from +8 up or from −8 down.
Test [6] addresses Streptavidin (Streptomyces avidinii) (UniProt P22629). Description: compounds binding control protein streptavidin – biophysical, small-molecule microarray, 635/667 nm fluorescence, artefact control for SMM compound annotation, primary screen (AID 1147).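 Note: signal reflects streptavidin binding to arrayed compounds as a control protein.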 Particulars: higher = more signal.
Test [7] is described as follows: probe aInhba binding on compound microarray – biochemical, small-molecule microarray, 635/667 nm fluorescence, primary screen (AID 1148).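 Note: score merges 667nm spot fluorescence with signal-to-noise for antibody binding to printed compounds.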 To be noted: higher = more signal.
Test [8] deals with Torsin-1A (Homo sapiens) (UniProt O14656). Kind of test: TOR1A wild-type binding on microarray – cell lysate, small-molecule microarray, lysate, 635/667 nm, primary screen (AID 1149). To be noted: COS7 hTOR1A-WT lysate, 635 nm fluorescence, higher = more signal.
Test [9] has the same target. Description: torsin A mutant lysate binding on microarrays – cell lysate, small-molecule microarray, COS7 lysate, 635/667 nm fluorescence, primary screen (AID 1150).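 Note: score pools 667 nm emission and signal to noise measuring lysate protein binding.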 Particulars: COS7 hTOR1A mutant lysate, 635 nm fluorescence, higher = more signal.
The subject of test [10] is Sonic hedgehog protein (Shh). Kind of test: Sonic hedgehog microarray binding compounds – biochemical, small-molecule microarray, 635/667 nm fluorescence, primary screen (AID 1151).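 Note: Shh protein binding to compounds spotted on small-molecule microarray slides; score combines spot fluorescence intensity with signal-to-noise across triplicate slides.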 To be noted: 635 nm fluorescence, higher = more signal.
The nature of test [11]: optical density shifts of acrAB sulA E. coli – strain DRC41, OD650, 48 h, E. coli filamentation inducer project, primary screen (AID 1152).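 Note: E. coli MC1000 strain DRC41 lacking acrAB efflux pump and sulA.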 To be noted: higher = more signal, called active from +8 up or from −8 down.
Test [12] can be described thus: probe aLefty1 binding on compound microarray – biochemical, small-molecule microarray, 635/667 nm fluorescence, primary screen (AID 1153).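 Note: score merges spot fluorescence with signal-to-noise ratio from the scanned slide images.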 Particulars: higher = more signal.
A short description of test [13]: plasmodial surface anion channel blockers, osmotic lysis – cell-based, P. falciparum Indochina, OD700, 1 h, primary screen (AID 1154). To be noted: P. falciparum Indochina infected RBC osmotic lysis, higher = more signal, called active from +8 up or from −8 down.
Test [14] can be described thus: plasmodial surface anion channel blockers, osmotic lysis – cell-based, P. falciparum Indochina, OD700, 2 h, primary screen (AID 1155).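 Note: lysis reports solute entry through the parasite surface anion channel PSAC.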 Particulars: P. falciparum Indochina infected erythrocytes, higher = more signal, called active from +8 up or from −8 down.
A short description of test [15]: changes in parasitized red cell lysis, either direction – P. falciparum Indochina, OD700, 3 h, PSAC antagonist project, primary screen (AID 1156). Particulars: P. falciparum-infected erythrocytes, osmotic lysis, higher = more signal, called active from +8 up or from −8 down.
Test [16] is described as follows: plasmodial surface anion channel blockers, osmotic lysis – cell-based, P. falciparum Indochina, OD700, 18 h, primary screen (AID 1157). To be noted: P. falciparum Indochina infected erythrocytes, osmotic lysis OD700, 18 h; higher = more signal, called active from +8 up or from −8 down.
A short description of test [17]: S6 kinase pathway phospho-S6 level changes – cell-based, A549, cytoblot, luminescence, serum-stimulated, primary screen (AID 1158).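 Note: serum-stimulated A549 lung adenocarcinoma cells; signal is phosphorylated S6 detected by cytoblot immunostaining with HRP secondary.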 Particulars: 5 h, higher = more signal.
The target in test [18] is NADPH oxidase 2 (Homo sapiens) (UniProt P04839). Kind of test: compounds shifting NOX2 Amplex Red fluorescence – cell-based, HEK293-NOX2, PMA-stimulated, NOX inhibitor project, primary screen (AID 1159). Note: test concentration not given here. To be noted: 45 min, higher = more signal, called active from +8 up or from −8 down.
In test [19] the target is NADPH oxidase 4 (Homo sapiens) (UniProt Q9NPH5). Kind of test: compounds shifting NOX4 Amplex Red fluorescence – cell-based, HEK293-NOX4, tetracycline-induced, NOX inhibitor project, primary screen (AID 1160). To be noted: HEK293-NOX4, Amplex Red H2O2 fluorescence, 45 min; higher = more signal, called active from +8 up or from −8 down.
In test [20] the target is NADPH oxidase 5 (Homo sapiens) (UniProt Q96PH1). Description: compounds shifting NOX5 Amplex Red fluorescence – cell-based, HEK293-NOX5, NOX inhibitor project, primary screen (AID 1161). To be noted: HEK293-NOX5, ionomycin, 45 min, higher = more signal.

Molecules are shown by their SMILES. Calls of active or inactive are those of the source. Unless noted, the rule behind the calls is not given here.

From PubChem BioAssay come the findings set out here.

Chain of Torsin-1A (Homo sapiens) (O14656 whole entry, looked up): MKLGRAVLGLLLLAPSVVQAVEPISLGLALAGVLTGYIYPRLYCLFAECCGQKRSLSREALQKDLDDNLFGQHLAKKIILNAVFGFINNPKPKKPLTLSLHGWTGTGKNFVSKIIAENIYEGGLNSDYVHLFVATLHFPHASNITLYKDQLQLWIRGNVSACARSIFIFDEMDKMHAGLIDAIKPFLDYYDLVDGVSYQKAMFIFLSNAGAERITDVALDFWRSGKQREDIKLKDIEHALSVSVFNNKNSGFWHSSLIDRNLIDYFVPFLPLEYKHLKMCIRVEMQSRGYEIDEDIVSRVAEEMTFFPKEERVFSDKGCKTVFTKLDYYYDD
Chain of NADPH oxidase 2 (Homo sapiens) (P04839 whole entry, looked up): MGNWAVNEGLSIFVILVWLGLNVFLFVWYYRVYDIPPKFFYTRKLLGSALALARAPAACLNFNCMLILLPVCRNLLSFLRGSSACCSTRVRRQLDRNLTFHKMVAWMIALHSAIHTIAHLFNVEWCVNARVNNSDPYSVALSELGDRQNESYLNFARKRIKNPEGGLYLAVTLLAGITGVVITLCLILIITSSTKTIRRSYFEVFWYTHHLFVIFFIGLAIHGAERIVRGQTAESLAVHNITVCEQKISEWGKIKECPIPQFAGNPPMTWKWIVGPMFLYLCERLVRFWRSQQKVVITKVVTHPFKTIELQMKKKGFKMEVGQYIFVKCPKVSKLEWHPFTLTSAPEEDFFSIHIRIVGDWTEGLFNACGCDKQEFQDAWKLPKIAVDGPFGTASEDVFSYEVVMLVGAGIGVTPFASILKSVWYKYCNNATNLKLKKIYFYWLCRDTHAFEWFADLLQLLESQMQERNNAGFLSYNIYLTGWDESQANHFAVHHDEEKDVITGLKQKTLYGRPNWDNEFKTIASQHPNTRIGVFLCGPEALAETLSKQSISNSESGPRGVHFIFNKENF
Chain of Streptavidin (Streptomyces avidinii) (P22629 whole entry, looked up): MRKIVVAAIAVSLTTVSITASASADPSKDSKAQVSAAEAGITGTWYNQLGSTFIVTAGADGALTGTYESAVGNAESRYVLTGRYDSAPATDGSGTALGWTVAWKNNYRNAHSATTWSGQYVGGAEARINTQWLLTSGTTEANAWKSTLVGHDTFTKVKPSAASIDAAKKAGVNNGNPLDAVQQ
Chain of NADPH oxidase 4 (Homo sapiens) (Q9NPH5 whole entry, looked up): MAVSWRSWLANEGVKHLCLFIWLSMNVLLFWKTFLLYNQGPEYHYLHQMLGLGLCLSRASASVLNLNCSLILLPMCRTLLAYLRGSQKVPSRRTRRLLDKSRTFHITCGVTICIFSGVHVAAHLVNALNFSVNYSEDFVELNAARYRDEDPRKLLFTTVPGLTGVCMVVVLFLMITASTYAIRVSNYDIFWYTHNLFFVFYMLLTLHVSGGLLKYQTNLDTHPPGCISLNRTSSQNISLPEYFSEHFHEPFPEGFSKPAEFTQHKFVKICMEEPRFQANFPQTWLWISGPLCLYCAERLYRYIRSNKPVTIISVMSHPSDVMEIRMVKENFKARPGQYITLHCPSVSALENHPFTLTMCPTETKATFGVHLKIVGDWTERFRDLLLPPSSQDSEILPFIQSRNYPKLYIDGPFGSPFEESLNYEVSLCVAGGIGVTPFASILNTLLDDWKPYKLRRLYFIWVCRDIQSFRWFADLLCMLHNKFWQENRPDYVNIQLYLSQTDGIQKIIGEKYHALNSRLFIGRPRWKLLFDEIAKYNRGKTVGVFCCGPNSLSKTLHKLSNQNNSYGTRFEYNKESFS
Chain of NADPH oxidase 5 (Homo sapiens) (Q96PH1 whole entry, looked up): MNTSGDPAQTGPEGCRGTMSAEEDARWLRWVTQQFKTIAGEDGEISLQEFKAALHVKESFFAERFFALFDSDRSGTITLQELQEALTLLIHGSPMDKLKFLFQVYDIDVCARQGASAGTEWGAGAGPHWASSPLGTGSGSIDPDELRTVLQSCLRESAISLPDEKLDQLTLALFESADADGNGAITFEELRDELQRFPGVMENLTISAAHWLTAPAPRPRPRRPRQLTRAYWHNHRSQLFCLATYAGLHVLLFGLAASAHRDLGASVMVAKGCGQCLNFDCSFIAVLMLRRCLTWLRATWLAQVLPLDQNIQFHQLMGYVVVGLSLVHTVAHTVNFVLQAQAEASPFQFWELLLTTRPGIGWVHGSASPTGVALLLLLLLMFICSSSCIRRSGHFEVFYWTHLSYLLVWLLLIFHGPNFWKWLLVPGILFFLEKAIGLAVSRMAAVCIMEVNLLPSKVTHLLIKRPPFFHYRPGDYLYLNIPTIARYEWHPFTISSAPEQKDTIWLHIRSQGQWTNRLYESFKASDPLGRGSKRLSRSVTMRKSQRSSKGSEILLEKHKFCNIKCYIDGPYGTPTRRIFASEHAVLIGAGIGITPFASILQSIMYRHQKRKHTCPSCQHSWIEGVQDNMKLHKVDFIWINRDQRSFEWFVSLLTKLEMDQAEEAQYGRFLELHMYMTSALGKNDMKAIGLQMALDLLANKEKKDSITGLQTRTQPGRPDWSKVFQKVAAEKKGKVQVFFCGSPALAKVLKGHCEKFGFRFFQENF

Take `CN1C(=O)C2C=CC(C(O)c3ccc(I)cc3)N(N(c3ccccc3)c3ccccc3)C2C1=O` (stereo not given): the composite z-score was -0.268 in [1]; 0.609 in [6]; -0.0581 in test [7]; -0.728 with Torsin-1A (Homo sapiens) [8]; -0.545 with Torsin-1A (Homo sapiens) [9]; -0.416 in test [10]. For the same molecule, the composite z-score in test [12] was found to be 0.193. The z-score in test [2] is -0.619 (inactive); in [3] it was 0.257 (inactive); in test [4], -0.136 (inactive); in test [5], 0.58 (inactive); in [11], -1.27 (inactive); in [13], 3.99 (inactive). Moreover, the z-score in test [14] was 1.62 (inactive); in test [15] it was 0.537 (inactive); in test [16], 1.54 (inactive); in test [17] it was -1.19; in [18], 0.461 (inactive); in test [19], 1.23 (inactive). The z-score in test [20] is -0.585.

With `C=CCNC(=O)[C@H]1[C@@H]2C(=O)O[C@@H](c3ccccc3)[C@@H](c3ccccc3)N2[C@@H](c2ccc(O)cc2)[C@]12C(=O)Nc1ccccc12`, the composite z-score in [1] is -0.124; in test [6], -0.642; in test [7], -0.128; with Torsin-1A (Homo sapiens) [8], 0.64; with Torsin-1A (Homo sapiens) [9], 0.778; in test [10] it was 0.279. Further, the composite z-score in test [12] is -0.191. Also, the z-score in test [2] is -0.792 (inactive); in test [3] it was -0.683 (inactive); in test [4] it was -0.195 (inactive); in test [5], -0.0955 (inactive); in test [11], 1.58 (inactive); in [13], 2.59 (inactive). For the same molecule, the z-score in [14] was 0.301 (inactive); in test [15], -0.458 (inactive); in [16], 0.393 (inactive); in [17], 0.288; in test [18] it was 0.0548 (inactive); in test [19], -0.789 (inactive). Besides, in test [20], the z-score was 1.04.

Take `C=C(C)C1CN([C@H](CO)c2ccccc2)C(=O)/C1=C\c1ccccc1` (stereo not given in full): the composite z-score in test [1] was -0.0623; in test [6], -0.0971; in test [7], -0.0719; in the test with Torsin-1A (Homo sapiens) [8] it was 0.0321; with Torsin-1A (Homo sapiens) [9], 0.343; in [10], 0.633. For the same molecule, the composite z-score in [12] is -0.147. The z-score in test [2] is -4.75 (inactive); in test [3], 1.3 (inactive); in test [4] it was 2.04 (inactive); in test [5] it was -0.391 (inactive); in test [11] it was 1.01 (inactive); in [13] it was -0.0012 (inactive). For the same molecule, the z-score in test [14] was -0.916 (inactive); in test [15], -0.683 (inactive); in test [16] it was -1.8 (inactive); in [17], 1.59; in test [18], -0.00303 (inactive); in test [19] it was 0.0494 (inactive). Further, the z-score in test [20] was -1.27.

`COCCOC(=O)N1C(=O)[C@@]2(c3cc(C#CC4(O)CCCCCC4)ccc31)[C@H](C(N)=O)[C@H]1C(=O)O[C@H](c3ccccc3)[C@H](c3ccccc3)N1[C@@H]2c1ccc(OCCO)cc1`: the composite z-score in [1] worked out at 0.309; in [6] it was 0.84; in test [7], 0.201; with Torsin-1A (Homo sapiens) [8], 0.838; with Torsin-1A (Homo sapiens) [9], 0.637; in [10], 1.24. The composite z-score in test [12] was 0.0861. Besides, the z-score in test [2] is -4.36 (inactive); in test [3] it was -0.295 (inactive); in test [4], 0.362 (inactive); in test [5], 0.0846 (inactive); in test [11], -0.0172 (inactive); in test [13], 3.59 (inactive). Besides, the z-score in [14] was 1.45 (inactive); in test [15], 0.843 (inactive); in test [16] it was 1.01 (inactive); in test [17], 0.0826; in test [18] it was 1.52 (inactive); in test [19], 0.984 (inactive). In addition, the z-score in [20] turned out to be 0.923.

As to `COC(=O)C1(CC(C)C)C=C2C(=C(C)C(=O)C2C)CN1` (stereo not given), the composite z-score in test [1] is 0.392; in test [6], 0.351; in test [7], 1.17; with Torsin-1A (Homo sapiens) [8] it was 0.0384; with Torsin-1A (Homo sapiens) [9], 0.276; in test [10], -0.645. Moreover, in test [12], the composite z-score was found to be 1.59. The z-score in test [2] was -0.109 (inactive); in [3] it was 0.142 (inactive); in [4], 0.0041 (inactive); in test [5], 2.32 (inactive); in test [11] it was -1.62 (inactive); in [13] it was 0.71 (inactive). The z-score in test [14] was -0.161 (inactive); in [15], 0.396 (inactive); in [16], 0.421 (inactive); in [17], -0.164; in test [18] it was 0.425 (inactive); in [19], -1.51 (inactive). Besides, the z-score in test [20] is -2.83.
